Reference: the supplement of paper PMC13380429

Tested on: Vero E6 infected with SARS-CoV-2
Test: inhibition of SARS-CoV-2 cytopathic effect; higher = more antiviral protection, active = above 15
Settings: 48 h

Measured: inhibition of SARS-CoV-2 cytopathic effect

CCCCN1CCCCC1C(=O)Nc1c(C)cccc1C (stereo not given) [bupivacaine]
inactive: 1 nM 2.92% | 8.33 nM -0.56% | 100 nM -2.62% | 833.33 nM 1.82% | 10000 nM 0.61%

Cc1ccc2c(N3CCN(CCc4cccc(N5CCNC5=O)c4)CC3)cccc2n1
inactive: 1 nM -2.94% | 8.33 nM -3.04% | 100 nM -3.97% | 833.33 nM 1.55% | 10000 nM 1.48%

CC(C)C[C@H](NC(=O)CNC(=O)c1cc(Cl)ccc1Cl)B1OC(=O)C(CC(=O)O)(CC(=O)O)O1
inactive: 1 nM -0.89% | 8.33 nM 1.36%
active: 100 nM 21.2% | 833.33 nM 34.2% | 10000 nM 18.7%

Cc1cccc(C)c1-n1c(=O)c2cnc(Nc3ccc(N4CCN(C)CC4)cc3)nc2n2c3ccccc3nc12
inactive: 1 nM -1.2% | 8.33 nM -0.67% | 100 nM -2.31% | 833.33 nM 0.21% | 10000 nM -3.38%

O=C1Nc2ccc(Cl)c3c2C1(CCCCN1CC=C(c2ccc(Cl)cc2)CC1)CCC3 (stereo not given)
inactive: 1 nM 0.36% | 8.33 nM -1.45% | 100 nM -2.5% | 833.33 nM -2.84% | 10000 nM -3.25%

COc1cc2ncnc(Nc3ccc(O)c(Br)c3)c2cc1OC
inactive: 1 nM 0.67% | 8.33 nM -0.59% | 100 nM -3.04% | 833.33 nM -5.16% | 10000 nM -9.51%

CCC(c1ccccc1)c1c(O)c2ccccc2oc1=O (stereo not given) [phenprocoumon]
inactive: 1 nM -0.55% | 8.33 nM 0.6% | 100 nM 1.1% | 833.33 nM -0.13% | 10000 nM -0.87%

O=C(Nc1ccncc1)c1cc([N+](=O)[O-])ccc1Cl
inactive: 1 nM -0.14% | 8.33 nM 1.74% | 100 nM -1.69% | 833.33 nM -1.5% | 10000 nM 14.7%

CCCCn1ccc(N2CCC(c3ccccc3)CC2)c(Cl)c1=O
inactive: 1 nM 1.82% | 8.33 nM 3.38% | 100 nM 1.99% | 833.33 nM 1.64% | 10000 nM -5.17%

C=CC(=O)N1CCN(C(=O)CNc2cc(I)c(Cl)cc2O)CC1 [K-Ras(G12C)-inhibitor-12]
active: 833.33 nM 24.7% | 10000 nM 30.4%
inactive: 1 nM 3.63% | 8.33 nM 2.32% | 100 nM 7.62%

CCCCCCCCCCCCCCCCCCCCCCO [docosanol]
inactive: 1 nM -8.94% | 8.33 nM -7.8% | 100 nM -10.4% | 833.33 nM -7.91% | 10000 nM -4.03%

O=C(O)c1ccccc1O [salicylic-acid]
inactive: 1 nM 1.59% | 8.33 nM -5.54% | 100 nM -2.37% | 833.33 nM 0.26% | 10000 nM 1.57%

COc1ccc(COc2cc3oc(=O)c4cc(C(C)O)ccc4c3cc2OC)cc1 (stereo not given) [palomid-529]
inactive: 1 nM 0.28% | 8.33 nM -1.83% | 100 nM 0.02% | 833.33 nM -0.05% | 10000 nM 1.22%

N=C(N)N [guanidine]
inactive: 1 nM -0.16% | 8.33 nM 0.17% | 100 nM -2.15% | 833.33 nM -3.58% | 10000 nM -6.14%

CCNC(=O)C#Cc1ccc2c(C(=Nc3ccc(CN(C)C)cc3)c3ccccc3)c(O)[nH]c2c1
inactive: 1 nM 0.51% | 8.33 nM -0.81% | 100 nM -4.45% | 833.33 nM -15.2% | 10000 nM -20.6%

c1ccc([C@H]2CNCc3ccccc32)cc1 [4-phenyl-1,2,3,4-tetrahydroisoquinoline]
inactive: 1 nM -0.57% | 8.33 nM 5.18% | 100 nM 3.96% | 833.33 nM 8.92% | 10000 nM 3%

N[C@]1(C(=O)O)CC[C@@H](C(=O)O)C1
inactive: 1 nM 1.21% | 8.33 nM 2.87% | 100 nM 0.81% | 833.33 nM 1.58% | 10000 nM 1.7%

c1ccc2nc(C3=NCCN3)ccc2c1
inactive: 1 nM -1% | 8.33 nM 0.61% | 100 nM 2.25% | 833.33 nM 3.75% | 10000 nM 2.01%

CC[C@H](C)C(=O)O[C@H]1C[C@H](O)C=C2C=C[C@H](C)[C@H](CC[C@@H](O)C[C@@H](O)CC(=O)O)[C@H]21
inactive: 1 nM 0.27% | 8.33 nM 3.73% | 100 nM 2.53% | 833.33 nM 6.3% | 10000 nM 1.69%

Oc1ccc(C(O)CNCCCCCCNCC(O)c2ccc(O)c(O)c2)cc1O (stereo not given) [hexoprenaline]
inactive: 1 nM -3.2% | 8.33 nM 0.65% | 100 nM 2.27% | 833.33 nM -1.49% | 10000 nM -2.87%

C[N+]1([O-])[C@@H]2C[C@@H](OC(=O)[C@H](CO)c3ccccc3)C[C@H]1[C@@H]1O[C@@H]12 (stereo not given in full) [scopolamine-N-oxide]
inactive: 1 nM 7.18% | 8.33 nM 4.58% | 100 nM 3.81% | 833.33 nM 13.6% | 10000 nM 3.51%

CC1Oc2cc(cnc2N)-c2c(nn(C)c2C#N)CN(C)C(=O)c2ccc(F)cc21 (stereo not given)
inactive: 1 nM -0.41% | 8.33 nM 1.22% | 100 nM 0.495% | 833.33 nM -2.23% | 10000 nM 0.255%

O=C(Nc1ccc(Oc2ccc(Cl)cn2)c(Cl)c1)c1ccccn1
inactive: 1 nM 0.81% | 8.33 nM -0.54% | 100 nM 1.75% | 833.33 nM -3.64% | 10000 nM 0.26%

COc1cc(N2CCC(O)CC2)ccc1Nc1cc(Nc2ccccc2S(=O)(=O)C(C)C)c2cc[nH]c2n1
inactive: 1 nM 5.38% | 8.33 nM 3.7% | 100 nM -1.89% | 833.33 nM 0.98% | 10000 nM -7.51%

COc1cc2nc(N3CCCN(C)CC3)nc(NC3CCN(Cc4ccccc4)CC3)c2cc1OC
inactive: 1 nM 0.59% | 8.33 nM 0.41% | 100 nM -2.3% | 833.33 nM 1.53% | 10000 nM 11.7%

Cc1nnc(-c2ccc3occ(-c4ccc([S+](C)[O-])cc4)c3c2)o1 (stereo not given)
inactive: 1 nM 0.61% | 8.33 nM 0.11% | 100 nM -1.48% | 833.33 nM 1.56% | 10000 nM 8.77%

O=c1cc[nH]c(=O)[nH]1 [uracil]
inactive: 1 nM -0.48% | 8.33 nM 2.2% | 100 nM 2.09% | 833.33 nM 1.66% | 10000 nM -2.12%

N[C@@H](Cc1ccc(O)cc1)C(=O)NCC(=O)NCC(=O)O
inactive: 1 nM 1.38% | 8.33 nM 0.88% | 100 nM 1.16% | 833.33 nM 1.07% | 10000 nM 0.4%

OCCN1CCN(CC/C=C2/c3ccccc3Sc3ccc(C(F)(F)F)cc32)CC1 [flupentixol]
inactive: 1 nM -4.51% | 8.33 nM 0.12% | 100 nM -2.01% | 833.33 nM -0.29% | 10000 nM 0.08%

CCN1CCN(c2ccc(Nc3cc(N(C)C(=O)Nc4c(Cl)c(OC)cc(OC)c4Cl)ncn3)cc2)CC1
active: 10000 nM 23.9%
inactive: 1 nM -2.08% | 8.33 nM -5.16% | 100 nM 0.14% | 833.33 nM -2.75%

CC1=C(CC(=O)O)c2cc(F)ccc2/C1=C\c1ccc(S(C)(=O)=O)cc1 [exisulind]
inactive: 1 nM -5.21% | 8.33 nM -2.14% | 100 nM -3.65% | 833.33 nM 0.09% | 10000 nM -2.3%

CC[C@]12CCCN3CCc4c(n(c5ccccc45)[C@@](O)(C(=O)OC)C1)[C@@H]32 [vincamine]
inactive: 1 nM 0.28% | 8.33 nM 2.12% | 100 nM 0.98% | 833.33 nM -2.3% | 10000 nM -1.71%

C[C@@]1(C(=O)O)NCCc2cc(O)c(O)cc21 [salsolinol-1-carboxylic-acid]
inactive: 1 nM 0.05% | 8.33 nM -1.48% | 100 nM -1.16% | 833.33 nM 2.45% | 10000 nM 1.69%

CN1CCC(OC(c2ccccc2)c2ccccc2)CC1 [diphenylpyraline]
inactive: 1 nM 0.97% | 8.33 nM 0% | 100 nM 0% | 833.33 nM 0.39% | 10000 nM -1.64%

O=C(Nc1ccc(-c2ccnc(Nc3ccc(N4CCOCC4)cc3)n2)cc1)C1CCCN1 (stereo not given)
inactive: 1 nM -1.37% | 8.33 nM -1.43% | 100 nM -0.97% | 833.33 nM -1.01% | 10000 nM 8.93%

C[C@]12CC[C@H](O)CC1=CC[C@@H]1[C@@H]2CC[C@]2(C)C(=O)CC[C@@H]12
inactive: 1 nM 1.25% | 8.33 nM 0.45% | 100 nM 0.19% | 833.33 nM 5.63% | 10000 nM 1.12%

O=C(O)c1nn(Cc2ccc(Cl)cc2Cl)c2ccccc12 [lonidamine]
inactive: 1 nM -0.69% | 8.33 nM 0.67% | 100 nM 0.81% | 833.33 nM 1.31% | 10000 nM -0.94%

CN1CCN(c2cccc3[nH]c(=O)oc23)CC1 [pardoprunox]
inactive: 1 nM 0.73% | 8.33 nM 1.76% | 100 nM 3.14% | 833.33 nM -2.14% | 10000 nM 1.85%

COc1cc(N2CCC(N3CCN(C)CC3)CC2)ccc1Nc1ncc(Cl)c(Nc2ccccc2P(C)(C)=O)n1 [brigatinib]
inactive: 1 nM 0.45% | 8.33 nM -1.85% | 100 nM -2.21% | 833.33 nM -0.42% | 10000 nM -5.17%

Oc1ccc(O)cc1 [hydroquinone]
inactive: 1 nM -0.8% | 8.33 nM 2.88% | 100 nM 1.25% | 833.33 nM 1.2% | 10000 nM 1.62%

COc1cc(NC(=O)c2cccc(-n3cc(NC(=O)Nc4cccc(C)c4)cn3)c2)cc(OC)c1OC
inactive: 1 nM -0.97% | 8.33 nM -0.75% | 100 nM 2.66% | 833.33 nM 0.39% | 10000 nM -0.61%

CCC(=O)O[C@H]1CC[C@H]2[C@@H]3CCC4=CC(=O)CC[C@]4(C)[C@H]3CC[C@]12C
inactive: 1 nM -13.2% | 8.33 nM -10.2% | 100 nM -12.5% | 833.33 nM -13.3% | 10000 nM -14%
